Data published in PubChem BioAssay (Tox21).
Unmarked numbers belong to inactive results. Results filed as inconclusive are left out. Where a call stands in place of a potency, no number is given. Calls of active or inactive are those of the source. Unless noted, calls come from the whole dose curve; as a rule, active = well fitted curve in the direction sought with a large enough effect in the repeat runs; inconclusive = weak or mixed curves; inactive = no such curve, though single readings can be large; an effect the other way counts as inactive or inconclusive.

What was measured:
[1] = qHTS assay to identify small molecule agonists of the hypoxia (HIF-1) signaling pathway (AID 1224846; active = well fitted activation curve with a large enough effect in the signal ratio in the repeat runs, not every such curve was filed as active; the % refers to the signal ratio)
In short: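 Agonist mode reporter screen. ME-180 cells stably expressing bla under HRE control received test compounds in DMSO for 17 hrs (37C, 5% CO2), and beta-lactamase activity was then detected with the CCF4-AM FRET substrate.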

[2] = qHTS assay to identify small molecule agonists of H2AX - cell viability counter screen (AID 1224847; calls by dose curve; note: nearly all actives have a fitted effect of over 30% in size; note: potency is the fitted concentration of half-maximal effect)
In short: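 Wild-type CHO-K1 cells (10% FBS medium) were plated overnight at 37C, exposed to compounds at 15 concentrations for 3 hr at 37C (0.76% DMSO final), and viability was read as CellTiter-Glo luminescence after 30 min at room temperature.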

[3] = qHTS assay to identify small molecule antagonists of the estrogen related receptor (ERR) signaling pathway from Tox21 library (AID 1224848); note: nearly all actives have a fitted effect of over 50% in size; note: potency is the fitted concentration of half-maximal effect
In short: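 ERR cell line, 2,000 cells/well. 6 h settle, then compound (DMSO) added; 18 h at 37 C; ONE-Glo luminescence after 30 min RT.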

[4] = qHTS assay to identify small molecule agonists of the estrogen related receptor (ERR) signaling pathway from Tox21 library (AID 1224849; calls by dose curve; note: nearly all actives have a fitted effect of over 15% in size); details: ERR reporter cell line, ONE-Glo luciferase, 18 h; at 92.4 µM (top of the series) unless noted
In short: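 Quantitative HTS in agonist format: NTP ERR cell line, compounds transferred in DMSO after 6 h plating, 18 h incubation at 37 C, ONE-Glo luminescence endpoint.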

[5] = qHTS RealTime-Glo MT Cell Viability Assay in HEK293 cells - 32 hour (AID 1224868); note: nearly all actives have a fitted effect of over 50% in size; note: potency is the fitted concentration of half-maximal effect
In short: (§1)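 Quantitative high-throughput screen of the Tox21 10K library in HEK293: cells and RealTime-Glo reagents plated together, compound added at 5 h, luminescence monitored through 40 h at 37 C.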

[6] = A CellTox Green Cytotoxicity Assay to monitor cytotoxicity in HEK293 cells - 0 hour (AID 1224869); note: nearly all actives have a fitted effect of over 50% in size; note: potency is the fitted concentration of half-maximal effect
In short: (§2)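 Dead-cell fluorescence measured kinetically: asymmetric cyanine dye, HEK293, 600 cells/well, 5 h settle, 23 nL cpd/DMSO, 37 C, reads 0–40 h every 8 h.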

[7] = qHTS RealTime-Glo MT Cell Viability Assay in HepG2 cells - 40 hour (AID 1224870); note: nearly all actives have a fitted effect of over 50% in size; note: potency is the fitted concentration of half-maximal effect
In short: (§3)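 Real-time viability: cells seeded at 600 per well together with NanoLuc and cell-permeant prosubstrate, compounds added after 5 h incubation. Luminescence tracked at 0, 8, 16, 24, 32 and 40 h of exposure.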

[8] = A CellTox Green Cytotoxicity Assay to monitor cytotoxicity in HEK293 cells - 40 hour (AID 1224871); note: nearly all actives have a fitted effect of over 45% in size; note: potency is the fitted concentration of half-maximal effect
In short: as §2

[9] = qHTS RealTime-Glo MT Cell Viability Assay in HEK293 cells - 16 hour (AID 1224872); note: nearly all actives have a fitted effect of over 50% in size; note: potency is the fitted concentration of half-maximal effect
In short: as §1

[10] = qHTS RealTime-Glo MT Cell Viability Assay in HepG2 cells - 8 hour (AID 1224873); note: nearly all actives have a fitted effect of over 55% in size; note: potency is the fitted concentration of half-maximal effect
In short: as §3

[11] = qHTS RealTime-Glo MT Cell Viability Assay in HEK293 cells - 40 hour (AID 1224874); details: RealTime-Glo luminescence; max response: active compounds read low; note: nearly all actives have a fitted effect of over 50% in size; note: potency is the fitted concentration of half-maximal effect
In short: (§4)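 600 HEK293 cells per well, dispensed already mixed with RealTime-Glo MT reagents. Compound dosing came 5 h later. The same wells were read for luminescence at 0, 8, 16, 24, 32 and 40 h of exposure at 37 C.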

[12] = A CellTox Green Cytotoxicity Assay to monitor cytotoxicity in HEK293 cells - 24 hour (AID 1224875); note: nearly all actives have a fitted effect of over 45% in size
In short: as §2

[13] = A CellTox Green Cytotoxicity Assay to monitor cytotoxicity in HepG2 cells - 16 hour (AID 1224876); note: nearly all actives have a fitted effect of over 45% in size; note: potency is the fitted concentration of half-maximal effect
In short: (§5)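 First, HepG2 cells (600/well) mixed with reagent were plated; second, after 5 h at 37 C they received compounds via pintool; third, fluorescence was measured at 0 h through 40 h at 8 h intervals.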

[14] = qHTS RealTime-Glo MT Cell Viability Assay in HepG2 cells - 32 hour (AID 1224877); note: nearly all actives have a fitted effect of over 55% in size; note: potency is the fitted concentration of half-maximal effect
In short: (§6)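 Compound treatment began 5 h after plating HepG2 cells (600/well) with NanoLuc luciferase and prosubstrate. Plates stayed at 37 C for 40 h; luminescence was captured at six time points, 0 h through 40 h.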

[15] = A CellTox Green Cytotoxicity Assay to monitor cytotoxicity in HepG2 cells - 24 hour (AID 1224878); note: nearly all actives have a fitted effect of over 45% in size; note: potency is the fitted concentration of half-maximal effect
In short: as §5

[16] = A CellTox Green Cytotoxicity Assay to monitor cytotoxicity in HepG2 cells - 40 hour (AID 1224879); note: nearly all actives have a fitted effect of over 40% in size; note: potency is the fitted concentration of half-maximal effect
In short: as §5

[17] = qHTS RealTime-Glo MT Cell Viability Assay in HEK293 cells - 0 hour (AID 1224880)
In short: as §4

[18] = A CellTox Green Cytotoxicity Assay to monitor cytotoxicity in HEK293 cells - 32 hour (AID 1224881); note: nearly all actives have a fitted effect of over 40% in size; note: potency is the fitted concentration of half-maximal effect
In short: as §2

[19] = qHTS RealTime-Glo MT Cell Viability Assay in HepG2 cells - 24 hour (AID 1224867); note: nearly all actives have a fitted effect of over 50% in size; note: potency is the fitted concentration of half-maximal effect
In short: as §6

Compound	Potency [1]	Potency [2]	Potency [3]	activity change, positive = activation [4]	Potency [5]	Potency [6]	Potency [7]	Potency [8]	Potency [9]	Potency [10]	max response [11] [%]	Potency [12]	Potency [13]	Potency [14]	Potency [15]	Potency [16]	Potency [17]	Potency [18]	Potency [19]	Potency [11]
COc1ccc(C)cc1[N+](=O)[O-]	inactive	inactive	inactive	4.3%	inactive	inactive	inactive	inactive	inactive	inactive	-4.46	inactive	inactive	inactive	inactive	inactive	inactive	inactive	–	–
CC(C)Cc1ccc(C(C)C(=O)OCc2ccccn2)cc1 (stereo unspecified)	inactive	inactive	–	–	–	inactive	inactive	inactive	–	inactive	–	inactive	inactive	inactive	inactive	–	inactive	inactive	inactive	–
O=C(c1ccc(F)cc1)C1CCN(CCn2c(=S)[nH]c3ccccc3c2=O)CC1	inactive	49.2 µM (active)	26.6 µM (active)	-56.8% [at 42.5 µM]	5.35 µM (active)	inactive	inactive	inactive	3.38 µM (active)	–	–	inactive	–	inactive	inactive	–	–	inactive	–	5.35 µM (active)
COc1cc(Cl)c(OC)cc1N	inactive	inactive	–	–	inactive	inactive	inactive	inactive	inactive	inactive	–	inactive	inactive	inactive	inactive	–	inactive	inactive	inactive	–
CC(=O)OC[C@H]1O[C@@H](n2ncc(=O)[nH]c2=O)[C@H](OC(C)=O)[C@@H]1OC(C)=O	inactive	inactive	–	–	inactive	inactive	inactive	inactive	inactive	inactive	–	inactive	inactive	inactive	inactive	inactive	inactive	inactive	inactive	–
CCN(CC)c1ccc2c(-c3ccccc3C(=O)O)c3ccc(=[N+](CC)CC)cc-3oc2c1	inactive	40.1 µM (active)	27.3 µM (active)	-49.3%	21.9 µM (active)	21.9 µM (active)	–	24.5 µM (active)	34.7 µM (active)	–	–	–	24.5 µM (active)	–	21.9 µM (active)	–	inactive	24.5 µM (active)	–	24.5 µM (active)
CCCOC(C(=O)OC1CCN(C)CC1)(c1ccccc1)c1ccccc1	inactive	inactive	–	-25.8% [at 42.5 µM]	–	inactive	inactive	–	–	inactive	–	–	19 µM (active)	inactive	23.9 µM (active)	23.9 µM (active)	inactive	–	–	–
Cc1oc(-c2ccccc2)nc1CCOc1cccc2c1ccn2CCC(=O)O	inactive	inactive	–	–	inactive	inactive	inactive	inactive	inactive	inactive	-19	inactive	inactive	inactive	inactive	inactive	inactive	inactive	inactive	–
CCCCCCCCCCCC(=O)OC[C@@H](O)[C@H]1OC[C@H](OCCO)[C@H]1OCCO	inactive	inactive	–	–	inactive	inactive	inactive	inactive	inactive	inactive	-0.559	inactive	inactive	inactive	inactive	inactive	inactive	inactive	inactive	–
C[N+]1(CC2COC(c3ccccc3)(C3CCCCC3)O2)CCCCC1 (stereo unspecified)	inactive	inactive	inactive	-8.13% [at 42.5 µM]	–	inactive	23.9 µM (active)	inactive	inactive	inactive	–	inactive	inactive	–	inactive	inactive	inactive	inactive	inactive	–
CC1=CC=C(C(C)C)CC1	inactive	inactive	–	–	inactive	inactive	inactive	inactive	inactive	inactive	1.32	inactive	inactive	inactive	inactive	inactive	inactive	inactive	inactive	–
Nc1ccc(N)c2c1C(=O)c1ccccc1C2=O	inactive	50.5 µM (active)	43.3 µM (active)	-37.5%	–	inactive	inactive	inactive	–	–	–	inactive	inactive	inactive	inactive	inactive	inactive	inactive	–	–
CC1(c2ccccc2)OC(C(=O)O)=CC1=O (stereo unspecified)	inactive	inactive	–	–	inactive	inactive	inactive	inactive	inactive	inactive	2.42	inactive	inactive	inactive	inactive	inactive	inactive	inactive	inactive	–
Cc1ccc(C(=O)Oc2ccc(C(O)CNC(C)(C)C)cc2OC(=O)c2ccc(C)cc2)cc1 (stereo unspecified)	inactive	inactive	–	–	–	inactive	23.9 µM (active)	23.9 µM (active)	–	21.3 µM (active)	–	–	21.3 µM (active)	23.9 µM (active)	21.3 µM (active)	–	inactive	26.8 µM (active)	21.3 µM (active)	–
C=C(C)C(=O)OCCOCC	inactive	inactive	–	–	inactive	inactive	inactive	inactive	inactive	inactive	17.3	–	inactive	inactive	inactive	inactive	inactive	inactive	inactive	–
